Assay results: PubChem BioAssay AID1159580 (chemical genetic matrix, 2015)
Hit rate of the full screen: of about 5,500 compounds, about 2,000 (36%) were called active. Another 18% or so got no clear call; they are omitted. No stated cut-off is given here; in the data, active means normalized growth mostly below about 0.91 (no sharp cut-off); inconclusive means no clear call, values can overlap the other calls; inactive means mostly above about 0.92. This is one part of the list.

Test: chemical genetic growth profiling, strain panel (AID 1159580);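 further: tested at 20 µM; growth read once vehicle control cultures reached saturation at 30 °C; 1 = growth at the plate median or of vehicle wells; lower values mean less growth of the strain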
Conditions: growth OD
[1] = S. cerevisiae deletion strains, locus YAL013W, strain DEP1, active compounds read low
[2] = S. cerevisiae deletion strains, locus YDR150W, strain NUM1, active compounds read low
[3] = S. cerevisiae deletion strains, locus YGR078C, strain PAC10, active compounds read low
[4] = S. cerevisiae deletion strains, locus YJR075W, strain HOC1, active compounds read low
[5] = S. cerevisiae deletion strains, locus YNL153C, strain GIM3, active compounds read low
[6] = S. cerevisiae deletion strains, locus YPL055C, strain LGE1, active compounds read low
[7] = S. cerevisiae deletion strains, locus YPL241C, strain CIN2, active compounds read low
[8] = S. cerevisiae deletion strains, locus YDL101C, strain DUN1, active compounds read low
[9] = S. cerevisiae deletion strains, locus YHR030C, strain SLT2, active compounds read low

Measured: normalized growth

CCCN(CCC)C1CCc2cccc(O)c2C1 (stereo not given)
inactive: [1] 1 | S. cerevisiae deletion strains, locus YAL040C, strain CLN3, active compounds read low 0.984 | S. cerevisiae deletion strains, locus YCL061C, strain MRC1 (second series), active compounds read low 1 | [2] 0.998 | S. cerevisiae deletion strains, locus YDR363W, strain ESC2, active compounds read low 1.01 | S. cerevisiae deletion strains, locus YER002W, strain NOP16, active compounds read low 1 | [3] 1.01 | [4] 0.995 | S. cerevisiae deletion strains, locus YNL128W, strain TEP1, active compounds read low 1 | [5] 1.1 | S. cerevisiae deletion strains, locus YNL175C, strain NOP13, active compounds read low 1.01 | S. cerevisiae deletion strains, locus YNL197C, strain WHI3, active compounds read low 1.01 | S. cerevisiae deletion strains, locus YNL224C, strain SQS1, active compounds read low 1.02 | S. cerevisiae deletion strains, locus YOR083W, strain WHI5 (second series), active compounds read low 1.01 | [6] 1 | [7] 1

Cc1ccc(NNC(=O)c2c(C)noc2C)cc1Cl
inactive: S. cerevisiae deletion strains, locus YAR019C, strain CDC15, active compounds read low 0.977 | S. cerevisiae deletion strains, locus YBL105C, strain PKC1, active compounds read low 0.972 | S. cerevisiae deletion strains, locus YBR135W, strain CKS1, active compounds read low 0.982 | S. cerevisiae deletion strains, locus YBR136W, strain MEC1, active compounds read low 0.975 | S. cerevisiae deletion strains, locus YBR160W, strain CDC28, active compounds read low 0.982 | S. cerevisiae deletion strains, locus YDL017W, strain CDC7, active compounds read low 0.979 | S. cerevisiae deletion strains, locus YDL028C, strain MPS1, active compounds read low 0.986 | [8] 0.976 | S. cerevisiae deletion strains, locus YDL108W, strain KIN28, active compounds read low 0.981 | S. cerevisiae deletion strains, locus YDL132W, strain cdc53, active compounds read low 0.987 | S. cerevisiae deletion strains, locus YDL214C, strain PRR2, active compounds read low 0.939 | S. cerevisiae deletion strains, locus YDR052C, strain DBF4, active compounds read low 0.988 | S. cerevisiae deletion strains, locus YDR054C, strain cdc34, active compounds read low 0.993 | S. cerevisiae deletion strains, locus YDR226W, strain ADK1, active compounds read low 0.978 | S. cerevisiae deletion strains, locus YDR477W, strain SNF1, active compounds read low 0.946 | S. cerevisiae deletion strains, locus YER123W, strain YCK3, active compounds read low 0.857 | S. cerevisiae deletion strains, locus YER133W, strain GLC7, active compounds read low 0.947 | S. cerevisiae deletion strains, locus YFL009W, strain cdc4, active compounds read low 0.986 | S. cerevisiae deletion strains, locus YFL029C, strain CAK1, active compounds read low 0.984 | S. cerevisiae deletion strains, locus YFR003C, strain YPI1, active compounds read low 0.983 | S. cerevisiae deletion strains, locus YFR019W, strain FAB1, active compounds read low 0.903 | S. cerevisiae deletion strains, locus YFR028C, strain CDC14, active compounds read low 0.992 | S. cerevisiae deletion strains, locus YGR040W, strain KSS1, active compounds read low 0.925 | S. cerevisiae deletion strains, locus YGR052W, strain FMP48, active compounds read low 0.987 | S. cerevisiae deletion strains, locus YGR092W, strain DBF2, active compounds read low 0.833 | [9] 0.865 | S. cerevisiae deletion strains, locus YHR079C, strain IRE1, active compounds read low 0.964 | S. cerevisiae deletion strains, locus YHR082C, strain KSP1, active compounds read low 1.02 | S. cerevisiae deletion strains, locus YHR205W, strain SCH9, active compounds read low 0.926 | S. cerevisiae deletion strains, locus YIL147C, strain SLN1, active compounds read low 0.983 | S. cerevisiae deletion strains, locus YJL095W, strain BCK1, active compounds read low 0.929 | S. cerevisiae deletion strains, locus YJL128C, strain PBS2, active compounds read low 0.979 | S. cerevisiae deletion strains, locus YJL157C, strain FAR1, active compounds read low 0.923 | S. cerevisiae deletion strains, locus YJR016C, strain ILV3, active compounds read low 0.981 | S. cerevisiae deletion strains, locus YJR066W, strain TOR1 (second series), active compounds read low 0.909 | S. cerevisiae deletion strains, locus YJR066W, strain TOR1, active compounds read low 0.983 | S. cerevisiae deletion strains, locus YKL048C, strain ELM1, active compounds read low 0.916 | S. cerevisiae deletion strains, locus YKL067W, strain YNK1, active compounds read low 0.935 | S. cerevisiae deletion strains, locus YKL101W, strain HSL1, active compounds read low 0.943 | S. cerevisiae deletion strains, locus YKL193C, strain SDS22, active compounds read low 0.985 | S. cerevisiae deletion strains, locus YKL203C, strain TOR2, active compounds read low 1 | S. cerevisiae deletion strains, locus YLR113W, strain HOG1, active compounds read low 0.868 | S. cerevisiae deletion strains, locus YLR133W, strain CKI1, active compounds read low 0.943 | S. cerevisiae deletion strains, locus YLR403W, strain SFP1, active compounds read low 0.92 | S. cerevisiae deletion strains, locus YML070W, strain DAK1, active compounds read low 0.906 | S. cerevisiae deletion strains, locus YMR001C, strain CDC5, active compounds read low 0.984 | S. cerevisiae deletion strains, locus YMR205C, strain PFK2 (second series), active compounds read low 0.955 | S. cerevisiae deletion strains, locus YMR277W, strain FCP1, active compounds read low 0.986 | S. cerevisiae deletion strains, locus YNL006W, strain LST8, active compounds read low 0.99 | S. cerevisiae deletion strains, locus YNL020C, strain ARK1, active compounds read low 0.948 | S. cerevisiae deletion strains, locus YNL161W, strain CBK1, active compounds read low 0.98 | S. cerevisiae deletion strains, locus YNL183C, strain NPR1, active compounds read low 0.98 | S. cerevisiae deletion strains, locus YNL207W, strain RIO2, active compounds read low 0.992 | S. cerevisiae deletion strains, locus YNL222W, strain SSU72, active compounds read low 0.982 | S. cerevisiae deletion strains, locus YNL307C, strain MCK1 (second series), active compounds read low 0.881 | S. cerevisiae deletion strains, locus YOL078W, strain AVO1, active compounds read low 0.98 | S. cerevisiae deletion strains, locus YOL136C, strain PFK27, active compounds read low 0.922 | S. cerevisiae deletion strains, locus YOR061W, strain CKA2, active compounds read low 0.917 | S. cerevisiae deletion strains, locus YOR119C, strain RIO1, active compounds read low 0.976 | S. cerevisiae deletion strains, locus YOR231W, strain MKK1, active compounds read low 0.917 | S. cerevisiae deletion strains, locus YOR329C, strain SCD5, active compounds read low 0.986 | S. cerevisiae deletion strains, locus YPL031C, strain PHO85, active compounds read low 0.944 | S. cerevisiae deletion strains, locus YPL153C, strain RAD53, active compounds read low 0.922 | S. cerevisiae deletion strains, locus YPL204W, strain HRR25, active compounds read low 0.956 | S. cerevisiae deletion strains, locus YPL209C, strain IPL1, active compounds read low 0.973 | S. cerevisiae deletion strains, locus YPL256C, strain CLN2, active compounds read low 0.903 | S. cerevisiae deletion strains, locus YPR025C, strain CCL1, active compounds read low 0.981 | S. cerevisiae deletion strains, locus YPR106W, strain ISR1, active compounds read low 0.981 | S. cerevisiae deletion strains, locus YPR111W, strain DBF20, active compounds read low 0.961 | S. cerevisiae deletion strains, strain NNK1, active compounds read low 0.975 | S. cerevisiae deletion strains, strain TSCII, active compounds read low 0.98

Cc1onc(-c2c(F)cccc2Cl)c1C(=O)Oc1ccccc1
active: S. cerevisiae deletion strains, locus YEL061C, strain CIN8, active compounds read low 0.908
inactive: [1] 0.964 | S. cerevisiae deletion strains, locus YBR229C, strain ROT2, active compounds read low 0.962 | S. cerevisiae deletion strains, locus YCL061C, strain MRC1, active compounds read low 0.963 | [8] 0.938 | S. cerevisiae deletion strains, locus YDL134C, strain PPH21, active compounds read low 0.993 | [2] 0.943 | [3] 0.945 | [9] 0.727 | S. cerevisiae deletion strains, locus YHR087W, strain rtc3, active compounds read low 0.948 | S. cerevisiae deletion strains, locus YJR043C, strain POL32, active compounds read low 0.951 | [4] 0.939 | S. cerevisiae deletion strains, locus YLR039C, strain RIC1, active compounds read low 0.857 | S. cerevisiae deletion strains, locus YLR058C, strain SHM2 (second series), active compounds read low 0.973 | S. cerevisiae deletion strains, locus YLR085C, strain ARP6, active compounds read low 0.838 | S. cerevisiae deletion strains, locus YLR262C, strain YPT6, active compounds read low 0.839 | S. cerevisiae deletion strains, locus YML094W, strain GIM5, active compounds read low 0.978 | S. cerevisiae deletion strains, locus YMR219W, strain ESC1, active compounds read low 0.966 | S. cerevisiae deletion strains, locus YMR263W, strain SAP30, active compounds read low 0.979 | S. cerevisiae deletion strains, locus YMR307W, strain GAS1, active compounds read low 0.705 | [5] 0.984 | S. cerevisiae deletion strains, locus YNL298W, strain CLA4 (second series), active compounds read low 0.98 | S. cerevisiae deletion strains, locus YNL322C, strain KRE1, active compounds read low 0.973 | S. cerevisiae deletion strains, locus YNR030W, strain Alg12, active compounds read low 0.989 | [6] 0.97 | [7] 0.994 | S. cerevisiae deletion strains, locus YPR135W, strain CTF4, active compounds read low 0.948 | S. cerevisiae strains, strain wild type, active compounds read low 0.935
